# Experimental data taken from ChEMBL document CHEMBL1157539, “Thousands of chemical starting points for antimalarial lead identification” (Nature, 2010).
# Where “and” joins values, the source holds several entries; their conditions need not be identical. Equal entries are not always repeated.
# Key:
# Type in all cases: functional
# [1] = system: Plasmodium falciparum; assay: GSK_TCMDC: Inhibition of Plasmodium falciparum 3D7 in whole red blood cells, using parasite LDH activity as an index of growth. Test compounds present at 2uM
# [2] = system: Plasmodium falciparum; assay: GSK_TCMDC: Inhibition of Plasmodium falciparum Dd2 in whole red blood cells, using parasite LDH activity as an index of growth. Test compounds present at 2uM
# [3] = system: HepG2; assay: GSK_TCMDC: Percent inhibition of human HepG2 cell line. Test compounds present at 10uM.
SMILES,Inhibition [1],Inhibition [2],Inhibition [3] [%]
CCOC(=O)c1nc(-c2cccc(F)c2)[nH]c1N.Cl,98%,2%,0
COc1ccc2c(c1C1CCN(CCCCNC(=O)c3ccc(-c4ccc(Cl)cn4)cc3)CC1)CCCC2,90%,49%,29
CCn1c(-c2nonc2N)nc2c(-c3cccc(NC(=O)Nc4ccccc4Cl)c3)ncc(OCCCN)c21.O=C(O)C(F)(F)F,99%,74%,2
CC(C)(C)C(=O)N1CCN(c2ccc([N+](=O)[O-])c(NC3CC3)c2)CC1,95%,97%,8
CC1(C)N=C(NC(=O)c2ccc([N+](=O)[O-])cc2)N=C(N)N1OCc1ccc2ccccc2c1,95%,78%,64
CCCNCc1ccc(-c2ccc(CN(Cc3cnc(C)cn3)C(=O)/C=C/c3ccccc3C)cc2)nc1.O=C(O)C(F)(F)F,95%,15%,7
COc1cc(C(=O)N2CCOC(CCN3CCC(Cc4ccc(F)cc4)CC3)(c3ccc(Cl)c(Cl)c3)C2)cc(OC)c1OC (configuration not stated),88%,58%,44
COc1ccc(CN2CCCN(Cc3ccc(C(=O)Nc4ccc(Cl)cc4)cc3)CC2)cc1.O=C(O)C(F)(F)F,91%,3%,46
O=C(Nc1ccc(Cl)c(C(F)(F)F)c1)c1ccc(C(=O)Nc2ccc(Cl)c(C(F)(F)F)c2)cc1,88%,27%,9
COc1ccccc1C1CCN(C2CCC(NC(=O)c3cc4ccccc4[nH]3)CC2)CC1 (configuration not stated),88%,7%,49
Cc1cc(O)nc(NC(=N)NOCCCc2ccccc2)n1,100%,4%,0
Cc1nc(-c2cccc(Nc3nccc(NCC(O)c4ccccc4)n3)c2)cs1 (configuration not stated),99%,82%,43
Oc1ccc2ccccc2c1CNCC1CCCCC1,98%,93%,0
Cc1cccc2nc(-c3ccc(-c4cccc(CNCCN(C)C)c4)cc3)[nH]c12.O=C(O)C(F)(F)F,100%,98%,6
CCCC(=O)Nc1ccc(Nc2nc(C)cc(N3CCCC3)n2)cc1,100%,46%,31
O=C1NC(=O)C(c2cccc(NC(=O)c3ccncc3)c2)=C1c1ccccc1,100%,0%,5
CCN(CCCN1CCCCC1)c1cc(C)nc(Nc2ccc(Cl)c(C(F)(F)F)c2)n1.O=C(O)C(F)(F)F,96%,55%,43
COc1ccc(-c2cc(C(=O)N[C@@H](CC3CCCCC3)C(=O)NCCN3CCCCC3)ccc2O)cc1,98%,72%,3
Cc1ccc(NC(=O)NC2CCN(CCCCCNC(=O)C3CC3c3ccc(Cl)c(Cl)c3)CC2)cc1 (configuration not stated),100%,19%,35
O=C(Nc1cccc(CN2CCCN(Cc3ccccc3)CC2)c1)c1cc2ccccc2s1.O=C(O)C(F)(F)F,87%,28%,41

SMILES,Inhibition [1],Inhibition [2],Inhibition [3] [%]
CC(=O)Nc1ccc(Nc2c3ccccc3nc3ccccc23)cc1,89%,62%,41
CN1CCN(c2cc3c(cc2Br)CCN3C(=O)Nc2ccc(-c3cnc4ccccc4c3)cc2)CC1,99%,79%,100
CCOC(=O)NCC(=O)Nc1cccc(-c2cccc(-c3nc4cccc(C)c4[nH]3)c2)c1,88%,35%,14
CC(=O)Nc1cccc(CNc2cc(C)nc(Nc3ccc(C)cc3)n2)c1,82%,23%,18
CCCc1ccc(S(=O)(=O)Nc2ccc3c(c2)CCC3)cc1,96%,0%,8
Cc1cc(=NN=Cc2ccc(Cl)cc2)c2cc(F)ccc2[nH]1,100%,98%,6
Cc1nc2nc(N)nc(N)c2c(C)c1Cc1c(Cl)cccc1Cl.Cl,94%,5%,7
COc1ccc2nccc([C@@H](O)CN3CCC(NCc4nc5ccc(F)cc5[nH]4)CC3)c2c1.O=C(O)C(=O)O,100%,4%,20
O=c1cc(NCCCNCc2cccc(C(F)(F)F)c2Cl)[nH]c2ccccc12,94%,24%,0
CN(c1ccccc1)c1ccnc(NC(=N)Nc2ccc(Cl)cc2)n1,87%,6%,30
CC(C)(C)NCCN(Cc1ccc(-c2ccc(C(F)(F)F)cc2)cc1)C(=O)Cn1c(CCc2cccc(F)c2F)nc(=O)c2ccccc21,99%,68%,46
CC(C)(C)c1ccc(C(=O)N2CCC3(CC2)C(=O)N(CC(=O)NCC2CCCO2)CN3c2ccccc2)cc1 (configuration not stated),100%,100%,8
CN1CCC(C(=O)Nc2ccc(-c3ccc(-c4nc5ccccc5[nH]4)s3)cc2)CC1,99%,22%,30
CN(C)c1ccc(CN2CCC(NC(=O)c3ccc(-c4ccc(N(C)C)cc4)s3)CC2)cc1.O=C(O)C(F)(F)F,93%,21%,24
CNC(=O)CNC(=O)COc1cccc2ccccc12,98%,0%,3
CC(C)(C)c1ccc(C(=O)Nc2ccc3nc4c(c(N)c3c2)CCCC4)cc1.Cl,100%,99%,21
COc1cccc(CN(C(=O)Nc2ccccc2F)[C@H]2C[C@H]3C(=O)Nc4cc(F)ccc4C(=O)N3C2)c1,93%,75%,0
NC1=NC(c2ccccc2)(c2cccc(O)c2)C(=O)N1CCCc1ccccc1 (configuration not stated),85% and 98%,38% and 93%,0
CCOc1cc(C)ccc1NC1CCN(CCCCNC(=O)c2ccc(NC(=O)c3ccc(Cl)cc3)cc2)CC1,100%,70%,17
O=C(O)C(F)(F)F.c1ccc2[nH]c(-c3ccc(-c4ccc(CNCC5CCCO5)cc4)s3)nc2c1 (configuration not stated),100%,87%,27

SMILES,Inhibition [1],Inhibition [2],Inhibition [3] [%]
Cc1ccc(C2=NNC3(S2)C(=O)N(C)c2ccccc23)cc1 (configuration not stated),82%,12%,36
CC(C)Cn1cc(C2CCN(CCN3CCC(CNC(=O)c4ccc(NC(=O)c5ccc(Cl)cc5)cc4)CC3)CC2)c2ccccc21,100%,99%,28
COc1cc2nc(C)nc(Nc3ccc(Oc4ccccc4)cc3)c2cc1OC.Cl,100%,72%,0
O=C(Cc1c[nH]cn1)Nc1ccc(-c2ccc(-c3nc4cc(C(F)(F)F)ccc4[nH]3)s2)cc1,100%,99%,48
CCN(CC)CCNC(=O)c1ccc(NC(=O)c2oc3c(Cl)cccc3c2C)cc1,98%,68%,24
Cc1cnc(Nc2ccccc2)nc1N[C@@H](CCCN)C(=O)Nc1ccccc1.O=C(O)C(F)(F)F,100%,0%,0
CN(C)c1ccc(-c2csc(C(=O)NCC3CCN(Cc4ccc(C(C)(C)C)cc4)C3)c2)cc1.O=C(O)C(F)(F)F (configuration not stated),97%,64%,29
O=C(Nc1cccc(-c2cccc(-c3ccc(F)cc3)n2)c1)c1ccc([N+](=O)[O-])o1,99%,42%,100
Cc1cc(C(=O)CN2C(=O)NC3(CCCc4ccccc43)C2=O)c(C)n1Cc1ccco1 (configuration not stated),90%,0%,11
CN(C)c1ccc(-c2ccc(C(=O)NC3CCN(Cc4ccccc4)CC3)s2)cc1.O=C(O)C(F)(F)F,92%,10%,20
COc1ccc(NC(=O)[C@H](Cc2ccccc2)Nc2cc(C)nc(NCCc3ccccn3)n2)cc1.O=C(O)C(F)(F)F,99%,39%,0
Cl.N=C(N)NN=Cc1ccc2c(ccc3ccccc32)c1,100%,68%,9
CCCCCCN1CCN(Cc2cccc(NC(=O)c3cccc(OCC)c3)c2)CC1.O=C(O)C(F)(F)F,85%,48%,65
c1cc(-c2nc3ccccc3[nH]2)nc(-c2nc3ccccc3[nH]2)c1,87%,24%,7
Cl.N#Cc1ccc(-c2ccc(C(=O)Nc3ccc4c(c3)CCN(C3CCC3)CC4)nc2)cc1,99%,63%,21
Oc1ccccc1CN1CCC2(CCCN(Cc3ccccc3F)C2)C1 (configuration not stated),98%,83%,13
CSCCC(C(=O)O)N1C(=O)c2ccccc2C1=O (configuration not stated),91%,0%,0
Cc1ccccc1Nc1nc(Nc2ccccc2)c2ccccc2n1.Cl,100%,21%,19
COc1ccc(C(=O)N[C@@H](CC(C)C)C(=O)N[C@H](/C=N/NC(=O)c2ccccc2)CCc2ccccc2)cc1OCCN1CCOCC1,96%,86%,2
